hiPSC survival: enhancers of human iPSC single-cell survival; hit rate 0.044% among 360,000; AID 602274; hiPSC single-cell survival, ATPlite luminescence; 100% = ROCK inhibitor wells, 0% = DMSO; survival enhancement, % at 20 µM; in the data active = survival enhancement above about 18%;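 note: cells exposed to compounds for 16 hours before the ATP read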
Myeloid diff MLP: compounds promoting myeloid differentiation; ER-HoxA9 myeloid progenitors, lysozyme-GFP differentiation, flow cytometry; calls only at 10 µM; hit rate 1% among 360,000;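 active = normalized GFP-positive differentiation at or above the plate's own cutoff, the solvent-only control mean plus 3 SD; inconclusive = no clear call, values can overlap the other calls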;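 note: cells exposed to compound for four days before flow analysis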
ABCB6 inh MLPCN: human ABCB6 transporter inhibition; K562-ABCB6 porphyrin accumulation, flow cytometry, 1 h; active compounds read low; fluorescence ratio to DMSO, % at 10 µM; hit rate 0.19% among 360,000;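 active = fluorescence ratio to DMSO below 75%, the collection mean minus 3 SD; inconclusive = too few cells collected in the well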;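 note: signal is porphyrin accumulated inside mitochondria; 100% equals median channel fluorescence of DMSO control wells; lower ratio means ABCB6 inhibition with less porphyrin fluorescence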
Target sequence (Q9NP58 whole entry, looked up): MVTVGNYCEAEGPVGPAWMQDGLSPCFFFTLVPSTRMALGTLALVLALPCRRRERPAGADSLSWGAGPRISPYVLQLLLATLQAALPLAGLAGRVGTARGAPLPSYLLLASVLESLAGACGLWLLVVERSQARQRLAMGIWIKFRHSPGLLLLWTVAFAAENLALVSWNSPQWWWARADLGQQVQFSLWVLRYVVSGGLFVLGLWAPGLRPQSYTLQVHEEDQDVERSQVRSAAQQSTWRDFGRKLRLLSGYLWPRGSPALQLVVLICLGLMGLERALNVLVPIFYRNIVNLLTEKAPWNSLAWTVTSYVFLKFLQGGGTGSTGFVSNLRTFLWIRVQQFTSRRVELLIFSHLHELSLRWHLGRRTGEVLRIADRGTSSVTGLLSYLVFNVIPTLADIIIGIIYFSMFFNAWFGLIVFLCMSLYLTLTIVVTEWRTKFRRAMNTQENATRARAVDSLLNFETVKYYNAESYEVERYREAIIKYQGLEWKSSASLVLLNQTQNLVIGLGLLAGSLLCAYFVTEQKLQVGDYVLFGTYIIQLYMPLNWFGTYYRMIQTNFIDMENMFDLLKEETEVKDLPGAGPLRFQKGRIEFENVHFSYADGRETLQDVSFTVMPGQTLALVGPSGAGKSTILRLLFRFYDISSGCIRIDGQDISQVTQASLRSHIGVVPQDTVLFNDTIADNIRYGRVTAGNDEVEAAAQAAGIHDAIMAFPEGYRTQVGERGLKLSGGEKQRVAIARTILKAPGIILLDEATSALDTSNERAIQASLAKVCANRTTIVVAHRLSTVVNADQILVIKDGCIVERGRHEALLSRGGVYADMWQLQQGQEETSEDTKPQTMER
H9c2 protect: myocardial damage modulation in H9c2 cells; H9c2 cardiomyocytes, H2O2 injury protection, ATPLite, 2 h; protection from H2O2 cell death, % at 20 µM; hit rate 0.63% among 360,000;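 active = compounds giving at least 50% protection of heart cells from peroxide-induced death in the single-dose screen, raw or plate-pattern-corrected value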;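 note: 0% = DMSO wells with peroxide and 100% = DMSO wells without peroxide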
beta cell repl: induces beta-cell replication in MIN6 cells | hit rate 0.29% among 330,000 | MIN6 cells proliferation, ATPlite luminescence, 48 h; cells starved in 0.2% serum; 100% = growth in 10% serum | proliferation, % at 10 µM;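 active = compounds whose signal lies at least 3.5 SD above the mean of all wells on their plate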;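 note: 0% = DMSO-treated cells in low-serum medium and 100% = 10% serum control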
Active calls of the source: *. In the library only some 2.2% were active in any assay of this set; here they are far more common.

For O=C(N/N=C/c1ccc(O)cc1)c1cc(-c2ccccc2)nc2ccccc12 the results were hiPSC survival 0.0, Myeloid diff MLP inactive, ABCB6 inh MLPCN 93.0, H9c2 protect 11.0 and beta cell repl 1.2.
For Cc1ccc(CN2CCC(Oc3ccc(C(=O)NCc4ccccn4)cc3)CC2)o1 the results were hiPSC survival -0.3, Myeloid diff MLP inactive, ABCB6 inh MLPCN 95.0, H9c2 protect -0.1 and beta cell repl -3.3.
Screening CN(c1ccc(C(=O)Nc2ccc3c(c2)OCCO3)cc1)S(C)(=O)=O returned hiPSC survival -3.0, Myeloid diff MLP active, ABCB6 inh MLPCN 95.0, H9c2 protect -10.6 and beta cell repl -1.9.
Cc1cc(/C=C2\SC(=S)NC2=O)c(C)n1C was read as hiPSC survival 2.7, Myeloid diff MLP active, ABCB6 inh MLPCN 103.0, H9c2 protect -7.2 and beta cell repl -1.8.
For Cc1ccccc1NC(=O)Cn1c(=O)n(C)c2ccccc21 the results were hiPSC survival -1.7, Myeloid diff MLP inactive, ABCB6 inh MLPCN 101.0, H9c2 protect 11.7 and beta cell repl -1.2.
CCn1c(=NC(=O)CSC(C)=O)sc2ccccc21 was read as hiPSC survival -1.1, Myeloid diff MLP inactive, ABCB6 inh MLPCN 97.0, H9c2 protect 15.5 and beta cell repl -1.7.
`COc1nc(-c2ccccc2)cc(-c2ccc3c(c2)OCO3)c1C#N` gave hiPSC survival -0.4, Myeloid diff MLP active, ABCB6 inh MLPCN 98.0, H9c2 protect 4.4 and beta cell repl 0.2.
Cc1ccn2c(NC3CCCCC3)c(-c3ccc(SC4CCCCC4)cc3)nc2c1 was read as hiPSC survival -3.1, Myeloid diff MLP active and ABCB6 inh MLPCN 99.0.
COc1ccc(/C=N/NC(=O)c2nc(-c3ccccc3)cc(-c3ccccc3)n2)cc1O was read as hiPSC survival -1.4, Myeloid diff MLP inactive, ABCB6 inh MLPCN 95.0, H9c2 protect 50.9* and beta cell repl -4.4.
`CN=c1sc2ccccc2n1CC(O)COCc1ccco1` (centres undefined) gave hiPSC survival -1.3, Myeloid diff MLP active, ABCB6 inh MLPCN 95.0, H9c2 protect 12.3 and beta cell repl -0.5.
CC(=O)c1ccc(NC(=O)N2CCc3ccccc3C2)cc1 was read as hiPSC survival -0.3, Myeloid diff MLP inactive, ABCB6 inh MLPCN 100.0, H9c2 protect -0.4 and beta cell repl -3.0.
`COc1ccc(-c2cc(=O)c3ccccc3[nH]2)cc1` gave hiPSC survival 0.8, Myeloid diff MLP inactive, ABCB6 inh MLPCN 97.0, H9c2 protect 56.4* and beta cell repl 1.4.
`CC(C)(C)n1nnnc1C(c1ccc2ncccc2c1)N1CCC(O)CC1` (centres undefined) gave hiPSC survival 1.1, Myeloid diff MLP inactive, ABCB6 inh MLPCN 96.0, H9c2 protect 8.0 and beta cell repl -0.7.
O=C(Cn1[nH]c(=O)c2ccccc2c1=O)NNC(=O)c1ccccc1 was read as hiPSC survival 0.7, Myeloid diff MLP inactive, ABCB6 inh MLPCN 94.0, H9c2 protect 61.5* and beta cell repl -1.7.
Screening COc1ccc(C(=O)Nc2cccc(S(C)(=O)=O)c2)cc1OC returned hiPSC survival 0.8, Myeloid diff MLP inactive, ABCB6 inh MLPCN 95.0, H9c2 protect 11.6 and beta cell repl -4.5.
Cc1cccc2c1CC(C)(C)N=C2C1=C(O)CCCC1=O was read as hiPSC survival -1.0, Myeloid diff MLP inactive, ABCB6 inh MLPCN 103.0, H9c2 protect 46.4 and beta cell repl 1.2.
Screening O=C(NCCc1ccc(Cl)cc1)c1nnc(Cc2ccc(Cl)cc2)o1 returned hiPSC survival -1.6, Myeloid diff MLP inactive, ABCB6 inh MLPCN 95.0, H9c2 protect 7.1 and beta cell repl 2.9.
N#CCc1ccc(OCCCN2CCC(C(O)(c3ccccc3)c3ccccc3)CC2)cc1 was read as hiPSC survival -0.5, Myeloid diff MLP inactive and ABCB6 inh MLPCN 97.0.
`CC(=O)c1ccc(S(=O)(=O)Nc2ccc(-c3ccc4nnc(C)n4n3)cc2)cc1` gave hiPSC survival -0.7, Myeloid diff MLP inactive, ABCB6 inh MLPCN 97.0, H9c2 protect 25.4 and beta cell repl 1.7.
